Screens deposited in PubChem by National Center for Advancing Translational Sciences (NCATS).
SW480 rereplic: induces DNA re-replication in SW480 colon adenocarcinoma cells | 1.8% of 340,000 active | SW480 DNA re-replication, Hoechst DNA content imaging, 48 h | Potency, µM (highest dose often 46.1 µM), without a hit: top-dose re-replication activation, actives largely listed as activators; further: % of control where 0% means no effect; nearly all actives have a fitted effect of over 55% in size
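Image-based DNA-content assay: after two days of treatment, nuclei were labelled with the DNA dye Hoechst and imaged, and hits were compounds raising the count of nuclei showing high fluorescence intensity.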
KB-3-1 cytotox: KB-3-1 parental cell cytotoxicity; KB-3-1 viability, CellTiter-Glo ATP luminescence, 72 h; Potency, µM (series often up to 46.1 µM), actives largely listed as cytotoxic; 1.4% of 400,000 active; AID 1347075; further: on the % scale 0 is the no-effect control and ±100 the full control effect; nearly all actives have a fitted effect of over 60% in size
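Parental KB-3-1 viability, qHTS format: 72 h compound exposure, 37 °C; CellTiter-Glo; media-only wells and DMSO plates as controls; concentration-effect fits on corrected data.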
VP16 counter: Gal4-VP16 reporter inhibition counter-screen. Drosophila S2 Gal4-VP16 UAS-luciferase, luminescence, 20 h. Potency, µM (series often up to 53.6 µM), without a hit: top-dose activity, negative = inhibition, actives largely listed as inhibitors. 3.5% of 310,000 active;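 further: Gal4-VP16 expression switched on by copper sulfate through the metallothionein promoter; on the % scale 0 is the no-effect control and ±100 the full control effect; nearly all actives have a fitted effect of over 50% in size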
MCF10A rereplic: DNA re-replication induction in MCF 10a cells | 2.9% of 350,000 active | MCF 10A DNA re-replication, Hoechst nuclear intensity, 48 h | Potency, µM (top dose mostly 46.1 µM), for inactives: top-dose activity, positive = re-replication, most hits filed as activators; further: % of control where 0% means no effect; nearly all actives have a fitted effect of over 50% in size
KB-V1 cytotox: kills drug-selected multidrug resistant KB-V1 cells; Potency, µM (series often up to 46.1 µM), actives largely listed as cytotoxic; AID 1347076; KB-V1 MDR cells viability, CellTiter-Glo, 72 h; 3.4% of 400,000 active; further: on the % scale 0 is the no-effect control and ±100 the full control effect; nearly all actives have a fitted effect of over 60% in size
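qHTS viability screen in drug-selected KB-V1 MDR cells: 72 h compound treatment at 37 degrees C, ATP luminescence end point.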
RORgamma inh: inhibitors of mouse ROR gamma transcriptional activity; P51450; Drosophila S2 Gal4-RORgamma UAS-luciferase reporter, 20 h; Potency, µM (titrated, usually from 53.6 µM), inactives show at the top dose activity change, negative = inhibition, most hits filed as inhibitors; 5.4% of 310,000 active; further: on the % scale 0 is the no-effect control and ±100 the full control effect; nearly all actives have a fitted effect of over 60% in size
Target sequence (P51450 whole entry, looked up, the tested form may be a part): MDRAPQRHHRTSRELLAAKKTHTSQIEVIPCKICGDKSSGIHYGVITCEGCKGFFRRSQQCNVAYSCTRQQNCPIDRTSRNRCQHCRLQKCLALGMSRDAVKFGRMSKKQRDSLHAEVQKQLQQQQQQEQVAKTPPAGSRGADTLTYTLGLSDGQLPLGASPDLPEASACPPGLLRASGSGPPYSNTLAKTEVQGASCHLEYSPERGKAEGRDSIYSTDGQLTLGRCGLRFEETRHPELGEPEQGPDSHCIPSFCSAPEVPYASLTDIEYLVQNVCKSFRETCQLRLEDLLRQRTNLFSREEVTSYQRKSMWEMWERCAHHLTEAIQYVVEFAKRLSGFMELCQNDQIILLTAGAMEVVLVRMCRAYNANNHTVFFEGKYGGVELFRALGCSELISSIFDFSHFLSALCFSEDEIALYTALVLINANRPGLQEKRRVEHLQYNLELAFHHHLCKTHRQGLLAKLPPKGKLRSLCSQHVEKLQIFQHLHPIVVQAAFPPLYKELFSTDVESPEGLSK
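Stable Schneider cell line, Gal4 DNA-binding domain fused to ROR gamma, UAS-luciferase. Cmpd 1 hr RT → CuSO4 700 uM final → 20 hr RT → luciferase reagent 10 min → luminescence.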
* hit, by the source's call; i = inactive; ? = inconclusive; / = not tested or not shown; ! = a repeat was not active; [ ] = remark or other dose. Sampled rows, rich in hits. Any-hit rate of the full collection: about 10%. The call rests on the fitted dose curve; in most records, active means well fitted curve in the direction sought with a large enough effect; inconclusive means small, poorly fitted or top-dose-only effect, or another doubt; inactive means no such curve, though single readings can be large; an effect the other way counts as inactive or inconclusive. Potency means the concentration at half of the fitted maximal effect.

SMILES	SW480 rereplic	KB-3-1 cytotox	VP16 counter	MCF10A rereplic	KB-V1 cytotox	RORgamma inh
CCOc1ccc(CNC(=O)CCS(=O)(=O)c2cc3c(cc2Cl)NC(=O)CO3)cc1OC	/	i	/	/	i	/
CCN(CC)c1ccc(-c2sc(Nc3ccccc3)n[n+]2-c2ccc(F)cc2)cc1	-7.6%	i	17.4%	12.4%	i	10µM*
CC(C)(C)c1nc(Sc2ccc([N+](=O)[O-])cn2)n[nH]1	-5.3%	i	-17.2%	-6.6%	i	-9.1%
CC(OC(=O)c1cc2sccc2n1C)C(=O)NCCc1ccccc1 (centres undefined)	?	i	2.3%	?	13µM*	5.4%[10 µM]
CN1CCN(NC(=O)c2ccc(S(=O)(=O)N3CC4(C)CC3CC(C)(C)C4)cc2)CC1 (centres undefined)	18.4µM*	i	-4.8%	?	i	5.7%
CCOC(=O)c1sc2ccccc2c1S(=O)(=O)Nc1ccc(OC)c(Cl)c1	/	i	/	/	i	/
Cc1cc(=O)[nH]c(-n2nc(C)cc2C)n1	-3.5%	i	3.16µM*	3.9%	i	1.58µM*
O=C(CCn1cnc(-c2ccccc2)c1-c1ccccc1)N/N=C/c1ccccc1O	9.2µM*	?	2.82µM*	4.61µM*	i	?
O=C1/C(=C/Nc2ccc3c(c2)OCO3)CCc2ccccc21	?	?	11.2µM*	?	23.1µM*	-71.4%
O=C(c1ccc(Cl)c(Cl)c1)N1CCN(c2ccccn2)CC1	-86.2%	i	0.1%	12.2%	i	13.7%
O=CN/N=C/c1c(O)ccc2ccccc12	18.0%	7.31µM*	2.82µM*	1.4%	?	0.794µM*
Cc1ccc(-c2cn(-c3ccc(SC(F)F)cc3)c3[n+]2CCC3)cc1	-6.6%	2.06µM*	?	1.7%	i	2.7%
COC(=O)C1=CN(c2ccc(C(C)(C)C)cc2)C(N)=C(C#N)C1c1ccc(OC)cc1 (centres undefined)	/	i	/	/	?	/
COc1cc(C2C3=C(Nc4ncnn42)c2ccccc2CC3)cc(OC)c1OC (centres undefined)	0.82µM*	0.291µM*	1.5%	?	0.651µM*	-13.0%
COc1cccc(N2CCN(C(=O)CCCCCn3c(=S)[nH]c4cc5c(cc4c3=O)OCO5)CC2)c1	?	i	-25.8%	?	i	2.24µM*
Oc1ccc(Br)cc1/C=N/N1CCCCC1	-14.4%	i	7.3%	12.4%	i	26.0%
CCCS/C(N)=N/N=C/c1cc(C)ccc1O	?	i	2µM*	?	?	0.891µM*
O=C(Nc1ccccc1F)c1ccc([N+](=O)[O-])s1	14.6µM*	?	-29.2%	?	?	12.6µM*
CC(=O)c1cccc(NC(=O)/C=C/c2ccc([N+](=O)[O-])s2)c1	2.91µM*	?	4.47µM*	3.66µM*	20.6µM*	10µM*
Cc1cc(=O)[nH]c(-n2nc(C)c(Oc3ccccc3O)c2C)n1	-2.8%	i	11.2µM*	17.3%	?	4.47µM*
COc1ccc2cc3[n+](cc2c1OC)CCc1cc2c(cc1-3)OCO2	-0.8%	7.31µM*!	?	-5.3%	i	?
CC(C)[C@H](NC(=O)OC(C)(C)C)c1nnc(SCc2cccc(F)c2)o1	?	i	-5.1%	10.6%	13µM*	8.3%
O=C(Cn1cnc2c(cnn2-c2ccccc2)c1=O)N1CCOCC1	-15.9%	?	-13.4%	-0.1%	i	-11.4%
CC(C)C[C@H](NC(=O)CNC(=O)[C@H](CCC(N)=O)NC(=O)[C@H](CC(C)C)NC(=O)[C@H](CC(C)C)NC(=O)[C@H](CCCNC(=N)N)NC(=O)[C@H](CCC(N)=O)NC(=O)[C@H](CC(C)C)NC(=O)[C@H](CCCNC(=N)N)NC(=O)[C@H](C)NC(=O)CNC(=O)[C@H](CCC(=O)O)NC(=O)[C@H](CCCNC(=N)N)NC(=O)[C@H](CC(C)C)NC(=O)[C@H](CCCNC(=N)N)NC(=O)[C@H](CO)NC(=O)[C@H](CC(C)C)NC(=O)[C@H](CCC(=O)O)NC(=O)[C@H](CO)NC(=O)[C@@H](NC(=O)[C@H](Cc1ccccc1)NC(=O)[C@@H](NC(=O)CNC(=O)[C@H](CC(=O)O)NC(=O)[C@H](CO)NC(=O)[C@@H](N)Cc1cnc[nH]1)[C@@H](C)O)[C@@H](C)O)C(=O)N[C@H](C(N)=O)C(C)C	/	/	-7.7%	/	/	-0.2%
CC(=O)NCCNC(=O)C1(C)Cc2c(-c3cccc(C(N)=O)c3)ccnc2O1 (centres undefined)	/	i	/	/	i	/
SMILES	SW480 rereplic	KB-3-1 cytotox	VP16 counter	MCF10A rereplic	KB-V1 cytotox	RORgamma inh
Cc1cc(=O)[nH]c2c(C)cc(S(=O)(=O)N3CCOCC3)cc12	?	?	/	11.5%	?	/
Cc1ccc(NC(=O)COC(=O)c2ccccc2OCC(=O)N(C)C)cc1	/	?	/	/	i	/
COc1ccc(Cl)cc1NC(=O)NCC1CCN(Cc2cc(C)ccc2C)CC1	19.0%	?	-8.5%	19.9%	23.1µM*	-1.0%
O=S(=O)(Nc1ccc(-c2nc3cccnc3s2)cc1)c1ccccc1F	23.1µM*	i	2.5%	?	i	-5.9%
Cc1cc(/C=N/n2cnnc2)c(C)n1-c1ccc(OCc2ccc(Cl)cc2Cl)cc1	14.1%	7.31µM*	11.2µM*	1.46µM*	5.17µM*	0.0%
Cn1nc(-c2ccccc2)c(CSc2ccccc2Cl)c1Cl	5.8µM*	?	-0.1%	7.31µM*	11.6µM*	-9.9%
COc1ccc(N2CCN(C(=O)CSc3nc4ccccc4nc3Cc3ccc(Cl)cc3)CC2)cc1	/	i	/	/	i	/
OCCC1CN(Cc2nc(-c3ccccc3)cs2)CCN1Cc1ccc(F)cc1 (centres undefined)	9.8%	?	?	?	9.2µM*	41.2%
O=C(N/N=C1/C[C@@H](O)[C@@H](O)[C@@H]2[C@@H]3C(=O)N(Cc4ccc5c(c4)OCO5)C(=O)[C@H]3CC[C@H]12)OCc1ccccc1	/	/	2.3%[10 µM]	/	/	2.4%[10 µM]
COC(=O)C1=CN(c2ccc(F)cc2)C(N)=C(C#N)C1c1ccc(-c2ccccc2)cc1 (centres undefined)	/	?	/	/	16.4µM*	/
Cc1c2c(n3c(nc4ccccc43)c1C#N)N(CCCN(C)C)CC2	9.2µM*	i	2.8%	14.6µM*	?	-3.4%
COc1ccc(C2OC3C(CO)OC(n4cnc5c(=O)[nH]c(N)nc54)C3O2)cc1 (centres undefined)	/	/	-7.7%	/	/	4.6%
COc1ccccc1N1CCN(C(=O)c2cn(C)c3ccc(S(=O)(=O)N(C)C4CCCCC4)cc3c2=O)CC1	/	?	/	/	i	/
CCCCCc1ccc(OCCCC[n+]2cccc(C)c2)c(CCCCC)c1	?	9.2µM*	-6.9%	?	i	0.1%
CC(=O)c1sc(N/N=C2\CC3CCC2(C)C3(C)C)nc1C (centres undefined)	-74.4%	i	-8.1%	20.6µM*	?	2.5%
O=C(C[n+]1cccc(Cl)c1)c1ccc(F)cc1	/	i	/	/	i	/
Cn1c(NC(=O)c2ccccc2NC(=O)C(C)(C)C)nc2ccccc21	19.8%	?	11.2µM*	-1.6%	?	10µM*
CCCC(=O)NC(c1ccc(Cl)cc1)c1ccc2cccnc2c1O (centres undefined)	2.91µM*	?	2.82µM*	?	?	2.24µM*
Cc1ccc(S(=O)(=O)N2CCCCC2)cc1NC(=O)CNC(C)c1ccc(Cl)c(Cl)c1 (centres undefined)	22.3%	14.6µM*	/	1.1%	i	/
Cc1ccn2c(=O)cc(COc3cccc(NC(=O)Nc4cccc(Cl)c4C)c3)nc2c1	/	i	/	/	i	/
O=C(CSc1nc2ccccc2n1CCc1ccccc1)c1ccc(O)c(O)c1	?	?	?	?	i	7.94µM*
Cc1nc2c(C(=O)NCc3ccccc3Cl)c[nH]n2c(=O)c1Cc1cccc(Cl)c1	/	i	/	/	?	/
